Drawing on PubChem BioAssay (NCI), this text covers growth inhibition for 40 molecules.

The panel holds about 79,000 compounds, 15% with a hit somewhere; the sample as a whole holds those more often. Activity calls are given as the source filed them. Cut-off read from the data, not from the text of the source: active = growth inhibition above about 70%; inactive = the rest.

The test can be described thus: NCI Yeast Anticancer Drug Screen. Data for the mlh1 rad18 strain (AID 175). The note with it: S. cerevisiae mlh1 rad18 strain growth inhibition; at 50.0 µM; active compounds read high. Put shortly: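 Cells of a genetically altered yeast strain, deficient in DNA damage repair, were treated with compound. Their growth was then compared with that of vehicle-treated cultures to give inhibition.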
As for `COc1ccc(-c2cc(=O)c3cc(C)c(C)c(C(=O)O)c3o2)cc1`, the growth inhibition was 0.75% (inactive). For `Cc1ccc(S(=O)(=O)/N=C2\CCN(S(=O)(=O)c3ccccc3)N2S(=O)(=O)c2ccc(C)cc2)cc1` the value was 46.5% (inactive); for `COc1cc(/C=C(\OC(C)=O)c2ccc3c(c2)OCO3)cc(OC)c1OC`, -19.1% (inactive). As for `Cc1cccc(C)c1NC(=O)Oc1ccc(Cl)cc1Cc1ccccc1`, the figure is 99.3% (active); as for `CC1CCCCC12COC(O)CO2` (stereo not given), -31.9% (inactive). As for `Nc1cccc(OCC2CCCN3CCCCC23)c1` (stereo not given), the figure is -64.8% (inactive); as for `CCCCCCC(=O)/C=C/c1cc(Cl)cc(Cl)c1OCOC`, 5.6% (inactive). As to `CC1(c2ccccc2)CCCCC1OC(N)=O` (stereo not given), the growth inhibition was -5.15% (inactive).

As for `O=C(OCC(OC(=O)c1ccccc1)C(OC(=O)c1ccccc1)C(OC(=O)c1ccccc1)c1nn[nH]n1)c1ccccc1` (stereo not given), the growth inhibition was 80.5% (active). For `COC(=O)/C(C)=C/C=C/C(C)C(O)C(C)C1OC(CC(OC)OC)C(C)C(O)C1C` (stereo not given) the value was 19.9% (inactive); for `CCOC(=O)c1cc2cc(C)cc(C(=O)c3ccc([N+](=O)[O-])cc3)c2[nH]1`, -16.3% (inactive); for `CC(C)N1CC2CC(CN(C(=O)c3ccc(Cl)cc3)C2)C1`, -5.9% (inactive). As for `CC(C)C(NC(=O)C1CSC(C)(C)N1C=O)C(N)=O` (stereo not given), the figure is -25.2% (inactive).

`CCCOC(=O)/C=C/C(=O)N1CC(C)N(C(=O)/C=C/C(=O)OCCC)CC1C` (stereo not given): the growth inhibition was 25.2% (inactive).

Turning to `O=S(=O)(Nc1ccccc1C(O)c1ccccc1)c1ccccc1` (stereo not given), the growth inhibition was 34.4% (inactive).

Take `CCOC(=O)CCc1c(C)c2c(OC(C)=O)cc(OC(C)=O)cc2oc1=O`: the growth inhibition was 2.4% (inactive). For `C/C(=C/c1ccccc1)C(=O)O`, the growth inhibition is -2.45% (inactive). For `O=C(O)Cc1cc2cccc([N+](=O)[O-])c2[nH]1` the value was 9.2% (inactive); for `NC(=O)N/N=C(\c1ccccc1)C1CCCCc2ccccc21` (stereo not given), 48% (inactive). As for `ClCCCCC(Cl)(Cl)Cl`, the growth inhibition was 23.3% (inactive). As for `CS(=O)(=O)OC1C(OC(=O)c2ccccc2)COC(OCc2ccccc2)C1OS(C)(=O)=O` (stereo not given), the figure is 5.7% (inactive); as for `CCCCCc1cc(O)cc2c1Oc1cc(O)cc(C(=O)CCCC)c1C(=O)O2`, -14.2% (inactive); as for `Cc1cc2nc(CC(O)c3nc4cc(C)c(C)cc4[nH]3)[nH]c2cc1C` (stereo not given), 5.8% (inactive).

As to `Clc1ccccc1-c1nnc(-c2cccc(-c3nnc(-c4ccccc4Cl)o3)n2)o1`, the growth inhibition was 12% (inactive).

Consider `CCOc1cccc(/C=N/N=C2\C(=O)Nc3c(Cl)cc(Cl)cc32)c1O`, for which the growth inhibition is 83.2% (active).

For `CCCC=Nc1ccccc1`, the growth inhibition is 13.1% (inactive). For `CN1CC(O)C(C(=O)NC23CC4CC(CC(C4)C2)C3)C1` (stereo not given) the value was 30.2% (inactive); for `CCCCCCCCCCN=C(N)CSSCC(N)=NCCCCCCCCCC`, 97.4% (active); for `O=C1NC2(CCCCC2)C(=O)N1CCN1C(=O)NC2(CCCCC2)C1=O`, -10.5% (inactive). As for `COc1cc(C(OC(C)=O)OC(C)=O)c(Cl)cc1OC(C)=O`, the figure is 11.8% (inactive); as for `COC1=CC(=O)C(=O)C=C1C(C)(C)C`, 9.55% (inactive). For `N#CCCC(=O)O` the value was 15.8% (inactive); for `O=C(Nc1ccccc1C(=O)O)C(=O)C(C(=O)c1ccccc1-c1ccccc1)C1OC(=O)c2ccccc21` (stereo not given), 13.9% (inactive). In the case of `O=S1(=O)c2ccccc2NC(c2ccc3ccccc3c2)CC1c1ccccc1F` (stereo not given), the growth inhibition was -14.2% (inactive). As for `Cc1nc(N)sc1C(=O)/C=C/c1ccc([N+](=O)[O-])cc1`, the figure is 9.45% (inactive). For `CCC(C)(O)C#CC#CC(C)(O)CC` (stereo not given) the value was 22.1% (inactive).

As to `COc1ccc(OC)c(NC(=O)C(=O)C(C(=O)c2ccccc2F)C2OC(=O)c3ccccc32)c1` (stereo not given), the growth inhibition is -41.2% (inactive). As for `C[C@@]12CCC(=O)c3coc(c31)C(=O)c1cc3c(cc12)C(=O)C=CC3=O`, the figure is 91.9% (active). For `Clc1ccc(-c2nc(CSc3ccccn3)cs2)cc1` the value was -6.8% (inactive); for `O=C(O)C(CCl)(CCl)CCl`, 15.2% (inactive).
